# Inconclusive results are not listed. A call without a number means that no potency is given here. Activity calls are given as the source filed them. Calls follow the shape of the dose curve; as a rule, active = well fitted inhibition curve with a large enough effect in the repeat runs; inconclusive = weak or mixed curves; inactive = flat fitted curve, though single readings scatter.
# Target: Luciferin 4-monooxygenase (Photinus pyralis) (UniProt P08659)
# Assay: qHTS assay to identify small molecule inhibitors of firefly luciferase (AID 1224835); also: nearly all actives have a fitted effect of over 25% in size
# Settings: purified P. pyralis luciferase, luminescence inhibition; series mostly up to 115 µM
# Excerpt: U.S. Tox21 Program National Center for Advancing Translational Sciences [NCATS] NIH Chemical Genomics Center [NCGC] U.S. Environmental Protection Agency [EPA] National Institutes of Environmental Health Sciences [NIEHS] National Toxicology Program [NTP] U.S. Food and Drug Administration [FDA] Tox21 Assay Overview: Firefly (Photinus pyralis) luciferase is one of the most commonly used transcriptional reporters. Firefly luciferase reporter-gene assays are generally considered one of the most sensitive assay types (Wood, 1995; Wood, 1998). However, it was initially observed, in 1991, by Thompson et al., that compounds that resemble the substrates of firefly luciferase (FLuc) can act as competitive inhibitors of the enzyme, and that these compounds, upon interaction with luciferase in the cell, can actually stabilize the protein and increase its half-life. Previous profiling work by other groups to determine the prevalence of compounds that affect FLuc enzymatic activity (PubChem AID 411) identified that ~3% of the MLSMR library (then at ~72K) inhibited FLuc. […] Thus the Tox21 10K library is profiled for activity against FLuc using a biochemical assay of purified FLuc and KM concentrations of FLuc substrates (D-luciferin and ATP).
# These assay plates were then treated with 23nL of compound or DMSO using a Kalypsys pin tool, which allows for delivery of a 6-point interplate titration of each compound to the assay plate (quantitative HTS.) 1 uL of firefly luciferase mix (containing 50 mM Tris acetate, pH 7.6, 0.04 uM P. pyralis luciferase, 0.01% Tween, 0.05% BSA and dH2O) was then delivered by FRD to each well. Luciferase activity was then measured using a ViewLux CCD imager.
# Potency is read from the fitted curve at half-maximal effect.
# Luciferin 4-monooxygenase (Photinus pyralis), sequence (P08659 whole entry, looked up): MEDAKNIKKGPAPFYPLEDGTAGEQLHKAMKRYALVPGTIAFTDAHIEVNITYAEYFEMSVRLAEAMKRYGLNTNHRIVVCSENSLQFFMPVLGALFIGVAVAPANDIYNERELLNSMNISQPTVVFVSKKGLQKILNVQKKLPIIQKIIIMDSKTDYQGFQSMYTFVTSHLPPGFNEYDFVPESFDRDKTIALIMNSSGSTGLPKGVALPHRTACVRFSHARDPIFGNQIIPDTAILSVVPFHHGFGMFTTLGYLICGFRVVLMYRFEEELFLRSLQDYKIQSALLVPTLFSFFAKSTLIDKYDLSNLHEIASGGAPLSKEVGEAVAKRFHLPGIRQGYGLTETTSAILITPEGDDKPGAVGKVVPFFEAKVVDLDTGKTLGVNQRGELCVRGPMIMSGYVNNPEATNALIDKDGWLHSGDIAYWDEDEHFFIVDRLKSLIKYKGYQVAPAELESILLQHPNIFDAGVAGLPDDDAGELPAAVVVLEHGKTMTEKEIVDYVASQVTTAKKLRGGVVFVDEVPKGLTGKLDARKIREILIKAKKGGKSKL
Compound,Potency,"activity change, negative = inhibition"
O=C1O[C@@H]2[C@@H](O)[C@H](O)O[C@@H]2[C@H]1O,inactive,
COc1ccc2c(c1)C(=O)N(CCc1ccc(S(=O)(=O)NC(=O)NC3CCCCC3)cc1)C(=O)C2(C)C,inactive,
CC(CN)CC(C)(C)CCN (stereo not given),inactive,
O=C1c2cccc3c2[C@H](CCC3)CN1[C@@H]1CN2CCC1CC2,inactive,
CC(C)NCC(O)COc1ccc(COCCOC(C)C)cc1 (stereo not given),inactive,
CC(=O)c1ccc2c(c1)Cc1ccccc1-2,25.2 µM (active),
Cc1ccccc1OCC(O)CO (stereo not given),inactive,
Cc1c(I)c(=O)n(-c2ccccc2)n1C,inactive,
Cc1cccc(C)c1NC(=O)c1ccccc1C(=O)O,inactive,
O=C(CS(=O)Cc1ccco1)NC/C=C\COc1cc(CN2CCCCC2)ccn1 (stereo not given),inactive,
On1nnc2ccccc21,inactive,
CC(C)C[C@H](NC(=O)CNC(=O)[C@H](Cc1ccc(O)cc1)NC(=O)[C@H](CO)NC(=O)[C@H](Cc1c[nH]c2ccccc12)NC(=O)[C@H](Cc1cnc[nH]1)NC(=O)[C@@H]1CCC(=O)N1)C(=O)N[C@@H](CCCN=C(N)N)C(=O)N1CCC[C@H]1C(=O)NCC(N)=O (stereo in doubt),inactive,
C=C(C)C(=O)OCCNC(C)(C)C,inactive,
OCCN(CCO)c1cccc(Cl)c1,inactive,
FC(F)(F)c1ccccc1-n1ccnc1,inactive,
CC(C)c1ccc2cc(C(C)C)ccc2c1,15.9 µM (active),
COc1cc(N)ccc1C,inactive,
CNS(=O)(=O)CCc1ccc2[nH]cc(C3CCN(C)CC3)c2c1,inactive,
CCCCNC1CC(C)(C)NC(C)(C)C1,inactive,
Cc1cc(Cl)c(C)cc1Cl,inactive,

Compound,Potency,"activity change, negative = inhibition"
C=C(C)C(=O)OCC(C)(C)COC(=O)C(=C)C,inactive,
O=C(c1ccc(O)cc1)c1ccc(O)c(O)c1O,63.5 µM (active),
Oc1cn2c(n1)Nc1ccc(Cl)c(Cl)c1C2,,0.455% [at 23.6 µM] (inactive)
CC(C)CC(=O)O,inactive,
CC(C)N(c1ccccc1)C(C)C,inactive,
COP(=O)(OC)OC(c1ccc(Cl)cc1)P(=O)(OC)OC (stereo not given),inactive,
CCO[Si](CCCS)(OCC)OCC,inactive,
O=S(=O)(O)CCN1CCN(CCO)CC1,inactive,
O=C(O)C(=O)Cc1ccccc1,inactive,
C[Si](C)=O,,5.26% [at 10.5 µM] (inactive)
CCC(C)(CCC(C)C)C(=O)O (stereo not given),inactive,
ClCCCl,inactive,
CCCCCCCC/C=C\CCCCCCCC(=O)OCCCC,,-1.11% [at 23.6 µM] (inactive)
Cc1cccc(C)c1OCC(C)N (stereo not given),inactive,
C[C@@H](O)[C@H]1C(=O)N2C(C(=O)O)=C(SCCN=CN)C[C@H]12,inactive,
COc1ccc2c(c1OC)C(=O)O[C@@H]2[C@H]1c2c(cc3c(c2OC)OCO3)CCN1C,inactive,
CN(C)CCOCCO,inactive,
CCn1ccc(NS(=O)(=O)c2ccc(N)cc2)nc1=O,inactive,
COc1cc2c(cc1OC)C(=O)CC2,inactive,
Oc1ccccc1-c1nnco1,inactive,
